“And” between values parts separate entries of the source, which are not always exact repeats. Equal values may be shown once. Results filed as inconclusive are left out. Some compounds were tested as several samples or in several runs, with calls that do not always agree. The source made the active and inactive calls. Rule for the calls: active = hit-call score of the fitted dose curve at least 0.9, where 1 is the maximum; inconclusive = response in the unintended direction; inactive = score below 0.9.
Assays:
[1] = Tanguay_ZF_120hpf_ActivityScore_legacy: (Legacy) Oregon State University Tanguay Lab 120 Hour Post-fertilization zebrafish Assay Score for Activity (AID 2283742);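 for AC50: dechorionated Tropical 5D wild-type zebrafish embryos held singly per well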
Method in brief: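 Dechorionated 5D embryos, one per well, static exposure 6–120 hpf, 28C, sealed and dark; final DMSO 0.64% (vol/vol). Brightfield binary scoring of mortality plus 18 endpoints; gain-of-signal fit versus DMSO baseline.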

[2] = biological target: Luciferin 4-monooxygenase (Photinus pyralis) (UniProt P08659); assay: CCTE_Simmons_QuantiLum_inhib_2: CCTE's Firefly Luciferase Inhibition Assay, Simmons Lab (AID 2283767);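 for AC50: potency for inhibitors that lower luciferase luminescence relative to DMSO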
Chain of Luciferin 4-monooxygenase (Photinus pyralis) (P08659 whole entry, looked up): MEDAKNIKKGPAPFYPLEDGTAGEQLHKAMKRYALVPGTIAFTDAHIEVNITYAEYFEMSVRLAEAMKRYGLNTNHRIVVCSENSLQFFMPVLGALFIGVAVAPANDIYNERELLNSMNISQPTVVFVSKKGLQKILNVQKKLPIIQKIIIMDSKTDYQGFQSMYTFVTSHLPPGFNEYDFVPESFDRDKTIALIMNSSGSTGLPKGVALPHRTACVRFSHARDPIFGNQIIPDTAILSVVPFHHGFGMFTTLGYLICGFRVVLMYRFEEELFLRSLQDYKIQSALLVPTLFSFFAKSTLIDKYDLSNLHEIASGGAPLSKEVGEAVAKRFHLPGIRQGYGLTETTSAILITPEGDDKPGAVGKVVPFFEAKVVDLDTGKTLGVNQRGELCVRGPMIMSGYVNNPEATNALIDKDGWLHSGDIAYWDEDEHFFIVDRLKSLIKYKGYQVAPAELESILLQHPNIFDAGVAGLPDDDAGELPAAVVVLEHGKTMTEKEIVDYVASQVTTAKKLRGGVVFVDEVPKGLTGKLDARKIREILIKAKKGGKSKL
Method in brief: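 Eight test concentrations, 5 nM up to 87.5 uM final, preincubated 30min at 37C in the dark with purified luciferase (0.5% DMSO final). Detection reagent (150uM D-luciferin, 147uM dATP, 75uM CoA, pH 7.8) injected per well before kinetic luminescence read; three replicates.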

[3] = ACEA_AR_agonist_AUC_viability: ACEA Biosciences xCELLigence Real-Time Cell Analysis on Androgen Receptor Agonism for Viability (AID 2283775);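 for AC50: viability read 80 hours after compound addition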
Method in brief: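 22Rv1 cells; impedance growth kinetics; 8-pt 1:4 dilutions from 100 uM top final, ≤0.5% DMSO; n = 2; 80 h read; AUC viability, loss-of-signal vs DMSO.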

[4] = ACEA_AR_antagonist_AUC_viability: ACEA Biosciences xCELLigence Real-Time Cell Analysis on Androgen Receptor Antagonism for Viability (AID 2283776);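 note: area under impedance growth curve at 80 h after dosing as viability; hits lower the growth signal relative to DMSO meaning cytotoxicity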
Method in brief: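 22Rv1 human prostate cancer cells were seeded on electrode plates, monitored overnight, then exposed to eight 1:4 dilutions from 100 uM final. Impedance-based growth kinetics at 80 h gave an AUC viability endpoint normalized to DMSO.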

[5] = ACEA_ER_AUC_viability: ACEA Biosciences xCELLigence Real-Time Cell Analysis on Estrogen Receptor Agonism for Viability (AID 2283782);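 note: hit means loss of impedance signal meaning reduced cell growth or viability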
Method in brief: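 Read-out: real-time electrical impedance (RT-CES) area under curve, loss of signal taken as reduced viability, normalized to DMSO baseline. T-47D cells, charcoal-stripped serum medium, compounds up to 100 uM final, continuous exposure, 80 h.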

[6] = biological target: AR (gene 367) (UniProt P10275); assay: ACEA_AR_agonist_80hr: ACEA Biosciences xCELLigence Real-Time Cell Analysis on Androgen Receptor Agonism for Proliferation (AID 2283783);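 note: hits increase impedance growth signal above DMSO baseline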
Chain of AR (gene 367) (P10275 whole entry, looked up): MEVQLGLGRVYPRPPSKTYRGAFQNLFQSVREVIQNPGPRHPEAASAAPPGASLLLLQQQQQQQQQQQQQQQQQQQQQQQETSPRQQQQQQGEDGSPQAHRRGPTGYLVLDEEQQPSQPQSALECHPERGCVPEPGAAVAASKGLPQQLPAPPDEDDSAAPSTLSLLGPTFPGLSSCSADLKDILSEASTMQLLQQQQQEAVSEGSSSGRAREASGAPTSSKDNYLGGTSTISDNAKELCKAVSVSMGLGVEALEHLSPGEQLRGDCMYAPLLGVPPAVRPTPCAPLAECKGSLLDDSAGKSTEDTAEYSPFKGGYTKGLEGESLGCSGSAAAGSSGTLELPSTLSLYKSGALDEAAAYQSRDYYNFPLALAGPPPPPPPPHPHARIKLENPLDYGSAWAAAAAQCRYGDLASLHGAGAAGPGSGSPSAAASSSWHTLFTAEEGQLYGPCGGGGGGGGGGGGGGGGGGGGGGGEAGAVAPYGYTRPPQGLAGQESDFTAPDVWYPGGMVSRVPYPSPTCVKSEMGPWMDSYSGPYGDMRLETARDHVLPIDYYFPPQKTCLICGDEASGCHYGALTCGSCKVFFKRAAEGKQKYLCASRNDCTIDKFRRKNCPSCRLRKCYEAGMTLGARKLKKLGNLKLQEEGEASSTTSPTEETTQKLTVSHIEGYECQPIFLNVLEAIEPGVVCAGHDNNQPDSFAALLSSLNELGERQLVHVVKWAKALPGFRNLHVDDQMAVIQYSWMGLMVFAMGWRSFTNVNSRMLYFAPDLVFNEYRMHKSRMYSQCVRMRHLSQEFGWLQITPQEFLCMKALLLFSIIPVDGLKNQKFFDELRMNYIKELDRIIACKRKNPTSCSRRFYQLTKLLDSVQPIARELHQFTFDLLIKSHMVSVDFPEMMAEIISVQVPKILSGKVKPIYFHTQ
Method in brief: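 Impedance (RT-CES) growth signal at 80 h post-dose; 22Rv1 cells, 8-pt 1:4 series, top 100 uM final, DMSO ≤0.5%; duplicate plates; gain-of-signal fit relative to DMSO baseline.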

[7] = biological target: AR (gene 367) (UniProt P10275); assay: ACEA_AR_antagonist_80hr: ACEA Biosciences xCELLigence Real-Time Cell Analysis on Androgen Receptor Antagonism for Proliferation (AID 2283787);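 note: hits lower the impedance growth signal relative to DMSO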
Method in brief: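 Measures real-time proliferation of 22Rv1 prostate cancer cells by electrode impedance at 80 hours after dosing. Test articles ran at eight concentrations (1:4 steps, top 100 uM final) in biological duplicate.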

[8] = test system: turtle Estrogen Receptor (ERa), gene 101933533; assay: ATG_trERa_XSP2: Attagene TRANS-FACTORIAL Multi-Species (XSP2) HepG2 Assay for turtle Estrogen Receptor (ERa) (AID 2283812);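 note: actives raise reporter signal above DMSO so AC50 reflects agonist activity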
Method in brief: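 Readout is reporter mRNA quantified by RT-PCR with capillary electrophoresis after 24 h compound exposure, increase relative to DMSO. Uses transiently transfected human HepG2 liver cells carrying a chimeric turtle ERa-Gal4 receptor driving GAL4-UAS reporters.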

[9] = biological target: Estrogen receptor beta (Homo sapiens) (UniProt Q92731); assay: ATG_hERb_XSP2: Attagene TRANS-FACTORIAL Multi-Species (XSP2) HepG2 Assay for human Estrogen Receptor (ERb) (AID 2283813);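 note: actives raise reporter mRNA above DMSO so AC50 reflects agonist induction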
Chain of Estrogen receptor beta (Homo sapiens) (Q92731 whole entry, looked up, the tested form may be a part): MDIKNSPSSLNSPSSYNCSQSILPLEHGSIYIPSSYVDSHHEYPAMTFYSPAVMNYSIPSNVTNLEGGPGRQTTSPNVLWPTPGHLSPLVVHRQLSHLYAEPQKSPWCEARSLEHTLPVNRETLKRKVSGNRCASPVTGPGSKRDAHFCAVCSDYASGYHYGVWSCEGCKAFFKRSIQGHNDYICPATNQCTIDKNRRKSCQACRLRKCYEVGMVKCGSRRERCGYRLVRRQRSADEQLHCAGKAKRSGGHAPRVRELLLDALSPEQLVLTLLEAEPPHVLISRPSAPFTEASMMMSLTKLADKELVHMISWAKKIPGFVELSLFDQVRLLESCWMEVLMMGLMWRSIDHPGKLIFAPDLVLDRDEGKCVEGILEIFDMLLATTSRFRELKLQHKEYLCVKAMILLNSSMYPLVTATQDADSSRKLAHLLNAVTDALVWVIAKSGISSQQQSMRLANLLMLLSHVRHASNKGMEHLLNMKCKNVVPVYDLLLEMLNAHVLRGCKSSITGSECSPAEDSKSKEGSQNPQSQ
Method in brief: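 Transient TRANS reporter system in HepG2: after 24 h of chemical, RNA is reverse-transcribed, reporter cDNA amplified, FAM-labelled and sized by capillary electrophoresis. Induction of the human ERb-Gal4 reporter is measured relative to DMSO.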

[10] = biological target: GAL4 Transcription Factor (Internal Marker), GAL4 (gene 855828) (UniProt P04386); assay: ATG_GAL4_XSP2: Attagene TRANS-FACTORIAL Multi-Species (XSP2) HepG2 Assay for GAL4 Transcription Factor (Internal Marker) (AID 2283814);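 note: GAL4 reporter mRNA background control in MRTU transfected cells not a receptor target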
Chain of GAL4 Transcription Factor (Internal Marker), GAL4 (gene 855828) (P04386 whole entry, looked up, the tested form may be a part): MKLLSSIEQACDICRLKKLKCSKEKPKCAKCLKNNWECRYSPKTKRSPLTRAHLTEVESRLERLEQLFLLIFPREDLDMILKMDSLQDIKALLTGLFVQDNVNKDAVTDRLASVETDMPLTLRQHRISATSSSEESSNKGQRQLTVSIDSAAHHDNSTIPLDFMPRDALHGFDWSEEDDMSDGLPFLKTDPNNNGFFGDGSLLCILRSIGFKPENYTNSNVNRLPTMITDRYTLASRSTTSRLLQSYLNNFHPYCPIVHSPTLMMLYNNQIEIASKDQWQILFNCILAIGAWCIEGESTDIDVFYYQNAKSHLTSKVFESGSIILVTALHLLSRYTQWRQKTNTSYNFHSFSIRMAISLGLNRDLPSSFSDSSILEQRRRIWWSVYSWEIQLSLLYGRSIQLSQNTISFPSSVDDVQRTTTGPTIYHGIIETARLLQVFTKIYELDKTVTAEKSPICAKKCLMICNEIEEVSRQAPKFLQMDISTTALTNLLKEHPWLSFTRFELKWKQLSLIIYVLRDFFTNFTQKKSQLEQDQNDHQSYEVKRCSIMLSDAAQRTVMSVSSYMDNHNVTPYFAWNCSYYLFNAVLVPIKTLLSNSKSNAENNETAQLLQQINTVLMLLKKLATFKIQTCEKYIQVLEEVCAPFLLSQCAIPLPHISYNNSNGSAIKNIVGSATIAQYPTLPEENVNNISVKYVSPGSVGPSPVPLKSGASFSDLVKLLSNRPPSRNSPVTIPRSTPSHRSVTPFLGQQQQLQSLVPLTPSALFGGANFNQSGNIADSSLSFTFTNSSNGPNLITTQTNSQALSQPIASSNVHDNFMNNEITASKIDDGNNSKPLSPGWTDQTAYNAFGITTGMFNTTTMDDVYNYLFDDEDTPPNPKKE
Method in brief: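 Background-control readout: gain-of-signal fitted against DMSO. After 24 h exposure of transfected HepG2 (MRTU, GAL4-UAS reporters; 3 nM 6-alpha-fluorotestosterone, 1.5 nM norgestrel present), transcripts quantified by RT-PCR and capillary electrophoresis fluorescence.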

[11] = test system: turtle Androgen Receptor (AR), gene 101947425; assay: ATG_trAR_XSP2: Attagene TRANS-FACTORIAL Multi-Species (XSP2) HepG2 Assay for turtle Androgen Receptor (AR) (AID 2283815);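 for AC50: reporter mRNA from a Gal4 chimera of turtle AR measured by RT-PCR; potency for gain of reporter signal meaning activation above DMSO baseline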
Method in brief: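 Reporter transcripts were quantified via RT-PCR and capillary electrophoresis and fitted upward against DMSO. Transiently transfected human HepG2 cells carrying NR-Gal4 chimeras were exposed 24 h, with 3 nM 6-alpha-fluorotestosterone plus 1.5 nM norgestrel added.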

[12] = biological target: zebrafish Estrogen Receptor (ER1), esr1 (gene 259252) (UniProt P57717); assay: ATG_zfER1_XSP2: Attagene TRANS-FACTORIAL Multi-Species (XSP2) HepG2 Assay for zebrafish Estrogen Receptor (ER1) (AID 2283816)
Chain of zebrafish Estrogen Receptor (ER1), esr1 (gene 259252) (P57717 whole entry, looked up, the tested form may be a part): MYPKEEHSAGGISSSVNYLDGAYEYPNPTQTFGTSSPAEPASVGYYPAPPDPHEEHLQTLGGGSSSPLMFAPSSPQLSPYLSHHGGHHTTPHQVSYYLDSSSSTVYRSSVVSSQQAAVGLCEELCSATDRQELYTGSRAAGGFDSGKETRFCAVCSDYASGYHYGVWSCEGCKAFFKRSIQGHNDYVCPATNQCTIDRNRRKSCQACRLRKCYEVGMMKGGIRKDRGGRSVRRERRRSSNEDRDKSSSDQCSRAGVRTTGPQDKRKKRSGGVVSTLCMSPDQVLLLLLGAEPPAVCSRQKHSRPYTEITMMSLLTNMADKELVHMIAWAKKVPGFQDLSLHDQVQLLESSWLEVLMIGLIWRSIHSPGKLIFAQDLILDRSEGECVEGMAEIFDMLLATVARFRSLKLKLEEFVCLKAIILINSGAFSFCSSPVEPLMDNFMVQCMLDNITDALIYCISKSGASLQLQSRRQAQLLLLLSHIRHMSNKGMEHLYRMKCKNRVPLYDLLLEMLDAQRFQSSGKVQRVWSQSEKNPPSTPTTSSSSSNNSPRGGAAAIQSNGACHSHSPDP
Method in brief: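 After 24 h compound exposure, RNA from transfected HepG2 cells was reverse-transcribed and reporter transcripts resolved by capillary electrophoresis. The TRANS format reads exogenous zebrafish ER1-Gal4 chimera activity on GAL4-UAS elements; gain of signal against DMSO.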

[13] = biological target: chicken Estrogen Receptor (ERa), ESR1 (gene 396099) (UniProt P06212); assay: ATG_chERa_XSP2: Attagene TRANS-FACTORIAL Multi-Species (XSP2) HepG2 Assay for chicken Estrogen Receptor (ERa) (AID 2283817);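 note: actives raise reporter signal above DMSO so AC50 reflects ER activation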
Chain of chicken Estrogen Receptor (ERa), ESR1 (gene 396099) (P06212 whole entry, looked up, the tested form may be a part): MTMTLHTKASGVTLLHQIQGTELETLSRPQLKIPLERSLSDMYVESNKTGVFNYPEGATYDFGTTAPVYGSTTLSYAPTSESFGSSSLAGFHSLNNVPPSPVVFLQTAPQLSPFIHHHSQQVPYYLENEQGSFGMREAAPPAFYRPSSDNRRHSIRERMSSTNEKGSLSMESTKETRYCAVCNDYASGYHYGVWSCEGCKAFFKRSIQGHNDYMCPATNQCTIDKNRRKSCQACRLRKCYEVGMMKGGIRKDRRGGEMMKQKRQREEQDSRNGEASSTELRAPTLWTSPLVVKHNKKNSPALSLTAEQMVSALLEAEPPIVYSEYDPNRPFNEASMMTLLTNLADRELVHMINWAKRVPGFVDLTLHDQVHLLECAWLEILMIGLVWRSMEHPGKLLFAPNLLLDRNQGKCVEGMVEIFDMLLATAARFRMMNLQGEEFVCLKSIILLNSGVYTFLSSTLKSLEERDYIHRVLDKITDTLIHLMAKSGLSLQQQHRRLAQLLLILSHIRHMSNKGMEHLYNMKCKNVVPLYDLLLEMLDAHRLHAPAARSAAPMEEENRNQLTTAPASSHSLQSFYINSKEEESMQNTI
Method in brief: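 Readout: fluorescent reporter-transcript fragments resolved by capillary electrophoresis after RT-PCR and HpaI cut. Chicken ERa-Gal4 fusion in transiently transfected HepG2, dosed for 24 h; activity taken as increase over DMSO baseline.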

[14] = STM_H9_NormalizedViability: Cytotoxicity Assessment at 120 hours in the Stemina devTOX quickPredict H9 human embryonic stem cell (hESC)-based Assay (AID 2283784)
Method in brief: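 Viability endpoint: background-corrected CellTiter-Fluor RFU expressed relative to the 0.1% DMSO mean on each plate. Undifferentiated H9 cells were treated with daily re-dosing and media change, and loss of signal was fitted.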

[15] = ATG_M_06_XSP2: Attagene TRANS-FACTORIAL Multi-Species (XSP2) HepG2 Assay for M06 Transcription Factor (Internal Marker) (AID 2283811);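 note: internal background marker reporter mRNA measured by RT-PCR and capillary electrophoresis; hits are increases in signal above the DMSO baseline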
Method in brief: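 Readout: fluorescent reporter-mRNA peaks by capillary electrophoresis after RT-PCR and HpaI digest, scored upward relative to DMSO. Transfected HepG2, 24 h chemical exposure, with 3 nM 6-alpha-fluorotestosterone and 1.5 nM norgestrel added.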

[16] = test system: Thyroperoxidase (TPO), gene 445522; assay: CCTE_Simmons_GUA_TPO: CCTE's Guaiacol Assay for Thyroperoxidase (TPO) Inhibition, Simmons Lab (AID 2283750)
Method in brief: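 Porcine thyroid microsomes (25 ug) in 200mM potassium phosphate, preincubated 30 s at 37C with compound (8 concentrations, 5 nM–87.5 uM) and 35mM guaiacol; 1mM H2O2 starts reaction. Absorbance change at 450nm over first 80 s; loss of signal versus DMSO, three replicates.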

Measured: AC50

O=C(O)C1(c2ccc3c(c2)OC[C@H](Cc2ccc(-c4ccccc4)cc2)[C@H]3O)CCCC1
active: [2] 85.2 µM | [3] 34.6 µM | [5] 78.3 µM
inactive: [1] | [4]

CCCSP(=S)(OCC)Oc1ccc(SC)cc1 (configuration not stated)
inactive: [2] | [3] | [5]

CC(C)(C)c1ccccc1O
inactive: [1] | [2] | [3] | [4]
active: [5] 81.5 µM

N#CCC#N
inactive: [2] | [3] | [4] | [5] | [6] | [7]

Oc1c(Cl)cc(Cl)cc1Cl
active: [1] 19.1 µM

Oc1cc(Cl)c(Cl)cc1Cl
active: [1] 32.1 µM | [3] 64.8 µM | [4] 71.8 µM | [8] 13 µM and 6.06 µM | [9] 20.3 µM | [11] 7.74 µM and 2.23 µM | [13] 29.9 µM
inactive: [5] | [9] | [10] | [12] | [13]

O=C1c2ccccc2C(=O)C1C(=O)C(c1ccccc1)c1ccc(Cl)cc1 (configuration not stated)
active: [3] 26.7 µM | [4] 24.6 µM | [5] 33 µM | [7] 25 µM
inactive: [2] | [6]

O=C(N[C@H]1CN2CCC1CC2)c1ccc2c(c1)OCCO2
inactive: [1] | [4] | [5] | [6] | [7]

Nc1ccc(N)cc1
active: [2] 13.9 µM | [5] 49.8 µM
inactive: [3] | [4]

CC(C)O.CC(C)O.OCCN(CCO)CCO.OCCN(CCO)CCO.[Ti]
inactive: [1] | [3] | [4] | [14]

COc1ccc(N)cc1
inactive: [2] | [3] | [4] | [5]
active: [5] 52 µM

O=S1(=O)OC(c2cc(Br)c(O)c(Br)c2)(c2cc(Br)c(O)c(Br)c2)c2ccccc21
inactive: [4] | [5] | [6] | [7]
active: [2] 32.1 µM

CCCCCCCCCCCCOS(=O)(=O)O
active: [3] 77.7 µM | [4] 72.1 µM | [5] 71.3 µM
inactive: [2] | [4]

OCCN(CCO)CCO
inactive: [1] | [4] | [14]

CCCCCCCCCCCCc1cccc(S(=O)(=O)O)c1
active: [3] 76.7 µM | [4] 75 µM | [5] 83.1 µM
inactive: [1] | [2]

CN(N=O)C(N)=O
inactive: [2]

O=C(CCl)Nc1ccccc1
active: [3] 24.5 µM | [4] 12.7 µM | [5] 10.8 µM | [7] 16.6 µM
inactive: [2] | [6]

N#Cc1cccnc1
inactive: [1] | [3] | [4] | [5]

Clc1cccc(Cl)c1Cl
inactive: [3] | [4]
active: [1] 0.00446 µM

Clc1cccc(Cl)c1
inactive: [1] | [3] | [4] | [5]

CCOP(=S)(OCC)O/N=C(\C#N)c1ccccc1
inactive: [3] | [15] | [9] | [10] | [11] | [12]
active: [2] 70 µM | [8] 7.97 µM and 2.27 µM | [12] 6.85 µM | [13] 6.64 µM and 5.37 µM

O=c1[nH]c(=O)n(Cl)c(=O)n1Cl
inactive: [2] | [3] | [4] | [5]

COc1ccccc1N
inactive: [1] | [2] | [3] | [4] | [5]
active: [16] 33.2 µM

COC(=O)Nc1cccc(OC(=O)Nc2cccc(C)c2)c1
active: [2] 9.99 µM
inactive: [4]

O=C(NC(=O)c1c(F)cccc1F)Nc1ccc(Cl)cc1
inactive: [2] | [4] | [5]

From PubChem BioAssay (EPA / NIEHS)
